# IDE cell inh: cellular human IDE inhibition. HEK cells, FAbetaB cleavage, fluorescence polarization. inhibition, % at 5.59 µM. 320,000 compounds, 0.41% hits. AID 434962;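 active = percent inhibition above the average of all tested compounds plus 3 SD, set per screening campaign, cut at about 16% in these data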;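 also: IDE supplied by intact live HEK cells; FP after avidin binding of uncleaved biotin substrate so inhibition keeps polarization high; 0% = DMSO wells and 100% = 60 µM reference IDE inhibitor Ii1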
# NOD2-RIPK2 inh: blocks binding of human NOD2 to RIPK2 | inhibition, % at 4.98 µM | CHO BLA complementation NOD2-RIPK2, CCF4 ratio | AID 624267 | 360,000 compounds, 0.38% hits | O43353; in the data active = inhibition above about 21%;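 also: 0% = vehicle only and 100% = reference blocker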
# IDE cell activ: boosts human insulin-degrading enzyme activity in HEK cells. FAbeta-B cleavage, fluorescence polarization; 0% vehicle, 100% cell-free pure enzyme wells. activation, % at 5.96 µM. P14735. 340,000 compounds, 0.073% hits;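 active = activation above the mean of all tested compounds plus 3 SD, set per screening campaign, cut at about 17% in these data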
# TLR9-MyD88 block: blocks human TLR9 binding to MyD88; 340,000 compounds, 0.21% hits; Q9NR96+Q99836; AID 504734; CHO BLA complementation TLR9-MyD88, CCF4 FRET ratio; inhibition, % at 4.98 µM;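 active = inhibition above the mean over all tested compounds plus 3 SD, cut at about 21% in these data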;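 also: 0% = DMSO only wells and 100% = clavulanate BLA inhibitor control wells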
# TLR4 MyD88 comp: inhibitors of human TLR4-MyD88 binding; O00206+Q99836; HeLa CL3-4 TLR4/MyD88 BLA complementation, FRET ratio; inhibition, % at 8.4 µM; 200,000 compounds, 0.18% hits; AID 861; in the data active = inhibition above about 25%;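 also: 0% = vehicle and 100% = reference inhibitor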
# NOD2 RIPK2 conf: NOD2-RIPK2 interaction inhibition confirmed; shares compounds with NOD2-RIPK2 inh; CHO cells, NOD2-RIPK2 BLA complementation, CCF4 FRET; inhibition, % at 4.98 µM; 1,200 compounds, 70% hits;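 active = mean inhibition across replicates above a set limit taken from the earlier primary screen, cut at about 21% in these data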;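 also: 0% = DMSO-only wells and the high end = clavulanate BLA-blocked wells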
# NOD2 BLA counter: NOD2-RIPK2 counterscreen BLA reporter activity; CHO BLA reporter, CCF4 FRET ratio; shares compounds with NOD2-RIPK2 inh; 1,200 compounds, 57% hits; inhibition, % at 4.98 µM;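 active = mean inhibition above the low-control mean inhibition plus three low-control SD, cut at about 11% in these data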;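 also: 0% = DMSO only wells and 100% = clavulanate high control wells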
# * marks the source's active call; other numbers are inactive results; / = no result shown. The list is not random: actives were taken first. Their share in the collection is about 0.87%.
SMILES,IDE cell inh,NOD2-RIPK2 inh,IDE cell activ,TLR9-MyD88 block,TLR4 MyD88 comp,NOD2 RIPK2 conf,NOD2 BLA counter
Cc1cn2nc(N)c3ccccc3c2n1,-1,37*,-2,1,-4,-4,2
Cc1ccc(C(=O)/C=C/c2cn(CN3CCN(C)CC3)c3ccccc23)cc1,5,24*,-5,10,23,26*,38*
O=C(COc1ccc(S(=O)(=O)N2CCOCC2)cc1)N1CCc2ccccc2C1,0,-8,6,4,/,/,/
COC1CCCN(Cc2c(C(=O)N3CCN(C4CCCCC4)CC3)nc3ccccn23)C1 (configuration not stated),5,10,2,-13,/,/,/
CC1=C(C(N)=O)C(c2ccc(Br)cc2)n2nc(CCCO)nc2N1 (configuration not stated),4,9,3,10,/,/,/
Cc1cc(C(=O)N2CCC(C)(C(=O)NS(=O)(=O)C3CC3)C2)n(C(C)(C)C)n1 (configuration not stated),/,-6,/,/,/,/,/
O=c1oc2ccccc2cc1-c1nnc(NCc2ccco2)s1,-3,35*,1,14,21,36*,41*
O=C(NCc1ccccc1)C(c1ccc(-c2ccccc2)cc1)n1c(=O)c(-c2cc3ccccc3[nH]2)nc2ccccc21 (configuration not stated),/,23*,/,/,/,42*,66*
CC(C)(C)NC(=O)C(C1CC1)n1c(=O)c(-c2cc3ccccc3[nH]2)nc2ccccc21 (configuration not stated),/,42*,/,/,/,39*,62*
COc1ccc(NC(=O)C(c2ccccc2)n2c(=O)c(-c3cc4ccccc4[nH]3)nc3ccccc32)cc1 (configuration not stated),/,47*,/,/,/,42*,65*
O=C(Nc1ccccc1)c1csc(-c2ccccc2)n1,0,-11,2,2,-2,/,/
CCc1sc(N2C(=O)C3C4CCC(C4=C(C)C)C3C2=O)nc1-c1ccccc1 (configuration not stated),-2,71*,-2,0,-7,-1,0
O=c1oc(=S)oc2c1[C@H](c1ccc(Cl)cc1)O[C@H](C1CC1)C2,/,0,/,/,/,/,/
COc1ccc(C)cc1N(CC(=O)N/N=C/c1ccccc1C(=O)O)S(=O)(=O)c1ccccc1,0,-10,2,2,2,/,/
COC(=O)c1ccc(CSC(=N)N)o1,-2,-5,2,-5,8,/,/
COc1ccccc1N1CCN(c2ccnc3cc(Cl)ccc23)CC1,7,15,-11,7,/,/,/
CC(C)(C)NC(=O)C(c1ccccc1F)n1c(=O)c(-c2cc3ccccc3[nH]2)nc2ccccc21 (configuration not stated),/,50*,/,/,/,46*,68*
COc1ccc2c3c(cccc13)C(=O)CC2,/,27*,43*,0,/,2,5
CN(CC1COCCO1)c1nc2nonc2nc1N1CCSCC1 (configuration not stated),1,34*,-2,-16,-23,-2,2
COc1ccccc1NC(=O)NNC(=O)c1ccncc1,/,-5,3,0,/,/,/
COc1cccc(C(=O)Nc2nc(C)cs2)c1,4,-9,-4,-7,1,/,/
Cc1ccc(-c2nnn3c2nc(Cl)c2ccccc23)cc1,/,1,3,-6,24,/,/
O=C(NC1CCCCC1)C(c1ccncc1)n1c(=O)c(-c2cc3ccccc3[nH]2)nc2ccccc21 (configuration not stated),/,53*,/,/,/,48*,68*
COc1ccc(-c2c(-c3cc(OC)cc(OC)c3)n(C)c3ccc(Br)cc23)cc1,-4,-1,2,6,/,/,/
Cn1ccnc1Sc1cc(NCCCO)c([N+](=O)[O-])c2nonc12,2,27*,-2,13,4,31*,8
SMILES,IDE cell inh,NOD2-RIPK2 inh,IDE cell activ,TLR9-MyD88 block,TLR4 MyD88 comp,NOD2 RIPK2 conf,NOD2 BLA counter
C=CC(=O)N1C/C(=C/c2ccc(F)cc2)C(=O)/C(=C\c2ccc(F)cc2)C1,/,54*,-5,16,/,64*,9
CCCCCNC(=O)C(c1cccc2ccccc12)n1c(=O)c(-c2cc3ccccc3[nH]2)nc2ccccc21 (configuration not stated),/,42*,/,/,/,36*,64*
N#CC1=C(N)Oc2cc(O)c(Cl)cc2C1c1cccnc1 (configuration not stated),/,31*,-46,9,/,-1,4
O=C(CCCN1C(=O)/C(=C\c2cccs2)SC1=S)Nc1cccc(C(=O)O)c1,7,24*,-2,3,2,5,-4
COc1ccc(NC(=O)C(c2ccccc2F)n2c(=O)c(-c3cc4ccccc4[nH]3)nc3ccccc32)cc1 (configuration not stated),/,50*,/,/,/,47*,69*
CCCCCNC(=O)C(CCc1ccccc1)n1c(=O)c(-c2cc3ccccc3[nH]2)nc2ccccc21 (configuration not stated),/,44*,/,/,/,41*,66*
CCCNC(=O)c1ccc(COc2cccc3ccccc23)o1,3,26*,-3,-1,/,2,-4
Cc1cc(C)c(C2=CC(c3ccccc3)n3ncnc3N2)cc1C (configuration not stated),-2,/,/,/,/,/,/
CC(C)(C)CC(C)(C)NC(=S)Nc1ccc2nc(-c3ccccn3)c(-c3ccccn3)nc2c1,8,32*,-1,8,19,9,8
S=C(c1ccc(-c2ccccc2Cl)o1)N1CCOCC1,3,22*,-3,-3,2,6,-1
CC(C)c1ccc2c(c1)C1(NN=C(c3ccccc3)S1)C(=O)N2 (configuration not stated),-1,26*,-4,13,12,6,9
COc1ccccc1C(C)Nc1ccc(S(=O)(=O)N2CCN(C)CC2)cc1[N+](=O)[O-] (configuration not stated),3,10,3,-6,/,/,/
COc1ccc(NC(=O)CN(C)C(=O)c2c(C)nn(Cc3ccccc3)c2C)cc1,-2,-7,3,4,/,/,/
COc1cc(C=C2C(=O)C=CC2=O)ccc1O,/,66*,/,/,/,93*,30*
CC1CCCCC1NC(=O)COC(=O)CN1C(=O)c2ccccc2C1=O (configuration not stated),4,8,8,2,/,/,/
Cc1cccc(C)c1NC(=O)C(C1CC1)n1c(=O)c(-c2cc3ccccc3[nH]2)nc2ccccc21 (configuration not stated),/,47*,/,/,/,42*,67*
O=C(COC(=O)c1ccccc1C(=O)c1ccc(Cl)c([N+](=O)[O-])c1)NC1CC1,8,49*,-4,14,18,56*,9
